Screening data: PubChem BioAssay, National Center for Advancing Translational Sciences (NCATS)
IMPase inh: qHTS Assay for Identifying the Cell-Membrane Permeable IMPase Inhibitors; Inositol monophosphatase 1 (Rattus norvegicus), P97697; CHO-M1 cells, IP1 accumulation, HTRF TR-FRET ratio; inhibition (IP1 accumulation), % at 46.1 µM; 120,000 tested, under 10 active; active = well fitted curve in the direction sought with a large enough effect in the signal ratio, not every such curve was filed as active; inconclusive = small, poorly fitted or top-dose-only effect, or a change in a side signal; inactive = no such curve, though single readings can be large or run the other way; the % refers to the signal ratio;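 also: cells stimulated with carbachol in lithium chloride buffer; plate controls were DMSO basal wells for no effect and reference inhibitor wells for full effect; higher means more IMPase inhibition seen as more IP1 and lower FRET ratio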
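Cellular IMPase inhibition is scored as a rise in cytosolic IP1, detected by competitive TR-FRET between d2-labelled IP1 and a europium anti-IP1 antibody. M1-expressing CHO cells were stimulated with carbachol for 30 min at 37C, with lithium (50 mM LiCl) present in the buffer.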
Luc counter: Counterscreen for Luciferase (Kinase-Glo TM) Inhibition. 200,000 compounds, 0.28% hits. AID 1379, 2008. Kinase-Glo luciferase, ATP luminescence, 8 min. Potency, µM (series often up to 38.3 µM), inactives show at the highest dose activity change, negative = inhibition, hits mostly inhibitors; active = well fitted inhibition curve with a large enough effect; inconclusive = small, poorly fitted or top-dose-only effect; also: potency is read from the fitted curve at half-maximal effect; nearly all actives have a fitted effect of over 60% in size
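Light output from Kinase-Glo luciferase with luciferin and 10 uM ATP in 50 mM imidazole pH 7.2, KCl, MgCl2, Tween 20, BSA; compound pin-delivered, 8-min ambient incubation, then luminescence read.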
PNC assembly inh: High Content Assay for Compounds that inhibit the Assembly of the Perinucleolar Compartment. activity change (PNC), negative = inhibition, % at 10 µM. PC3M PTB-GFP, PNC prevalence imaging, 16 h; hits give low values. 140,000 compounds, 3.1% hits;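 active = readout at or below -70, meaning at least 70% loss of cells showing the perinucleolar compartment, a nuclear body marking cancer cells; inconclusive = readout between -30 and a set limit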;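 also: plate controls were DMSO wells for no effect and camptothecin positive control wells for full effect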
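PC3M cells stably expressing PTB-GFP, 750–1000 cells/well, treated 16 h at 37 °C with compound (23 nl of library stock), in duplicate. After paraformaldehyde fixation and Hoechst stain, imaged at 20x; PNC prevalence scored by image analysis.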
HPGD block: qHTS Assay for Inhibitors of HPGD (15-Hydroxyprostaglandin Dehydrogenase); purified HPGD, NADH fluorescence kinetic, PGE2 substrate; 150,000 compounds, 4.3% hits; AID 894, 2007; Potency, µM, for the others: top-dose activity change, negative = inhibition, usual class: inhibitors; 15-hydroxyprostaglandin dehydrogenase [NAD(+)] (Homo sapiens), P15428; also: potency is read from the fitted curve at half-maximal effect
Target sequence (P15428 whole entry, looked up): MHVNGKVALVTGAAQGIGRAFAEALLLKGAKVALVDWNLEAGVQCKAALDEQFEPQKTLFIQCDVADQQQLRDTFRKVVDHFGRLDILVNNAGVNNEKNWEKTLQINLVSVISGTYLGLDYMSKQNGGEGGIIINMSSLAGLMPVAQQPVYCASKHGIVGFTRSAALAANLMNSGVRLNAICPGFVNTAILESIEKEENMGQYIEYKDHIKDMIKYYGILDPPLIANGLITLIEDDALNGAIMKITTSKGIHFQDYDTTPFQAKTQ
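20 nM HPGD preincubated 15 min at room temperature with compound in 50 mM Tris-HCl pH 8, 0.01% Tween 20. Started with 1 mM NAD+ and 30 uM prostaglandin E2; NADH fluorescence (360/450 nm) read 5 times over 30-s intervals, last minus first.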
ALDH1A1 block: qHTS Assay for Inhibitors of Aldehyde Dehydrogenase 1 (ALDH1A1) | Purified ALDH1A1, NADH fluorescence, propionaldehyde substrate | AID 1030, 2008 | Aldehyde dehydrogenase 1A1 (Homo sapiens), P00352 | 220,000 compounds, 7.3% hits | Potency, µM (highest dose often 75.3 µM), inactives show at the top dose activity, negative = inhibition, usual class: inhibitors;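 also: potency is read from the fitted curve at half-maximal effect; plate controls were no enzyme wells and a reference inhibitor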
Target sequence (P00352 whole entry, looked up): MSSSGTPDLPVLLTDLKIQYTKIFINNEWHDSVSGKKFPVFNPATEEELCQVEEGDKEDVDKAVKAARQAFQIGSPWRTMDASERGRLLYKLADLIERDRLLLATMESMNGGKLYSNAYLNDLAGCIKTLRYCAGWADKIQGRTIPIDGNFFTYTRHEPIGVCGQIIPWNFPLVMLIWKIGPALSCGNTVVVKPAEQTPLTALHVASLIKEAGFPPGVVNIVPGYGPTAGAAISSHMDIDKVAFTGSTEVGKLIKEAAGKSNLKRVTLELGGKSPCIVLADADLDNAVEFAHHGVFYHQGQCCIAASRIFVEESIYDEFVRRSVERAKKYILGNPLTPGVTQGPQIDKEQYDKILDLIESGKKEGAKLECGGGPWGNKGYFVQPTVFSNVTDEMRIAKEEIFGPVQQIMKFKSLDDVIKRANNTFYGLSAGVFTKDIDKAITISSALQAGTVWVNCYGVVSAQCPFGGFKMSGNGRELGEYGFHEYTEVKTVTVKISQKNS
Lamin A splicing: qHTS Assay for Modulators of Lamin A Splicing; HeLa LMNA splicing GFP/RFP minigene ratio, 48 h; AID 1487, 2009; Potency, µM (highest dose often 46.1 µM), inactives show at the highest dose ratio change, negative = inhibition, actives largely listed as inhibitors; 200,000 compounds, 0.01% hits; active = well fitted inhibition curve with a large enough effect in the signal ratio, with a control signal flat, not every such curve was filed as active; inconclusive = small, poorly fitted or top-dose-only effect, or effect the other way, or a change in a side signal; the % refers to the signal ratio; also: potency is read from the fitted curve at half-maximal effect
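S3 HeLa cells stably expressing lamin A-EGFP splicing minigene plus DsRed2, 600 cells/well, 48 h compound exposure at 37C. Laser-scanning cytometry; analysed as GFP (500-530 nm)/RFP (575-640 nm) total intensity ratio; 0.5% DMSO vehicle.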
Active calls of the source: *; ? = inconclusive; · = no result given; ! = not active in a repeat; [ ] = another dose, or the depositor's remark. Hits are enriched below; roughly 10% of the tested compounds scored in any of these assays. Unless noted, calls follow the shape of the dose curve; as a rule, active = well fitted inhibition curve with a large enough effect (not every such curve was filed as active); inconclusive = small, poorly fitted or top-dose-only effect, or another doubt; inactive = no such curve, though single readings can be large or run the other way. Unless noted, % is scaled to controls: 0 for no effect and ±100 for the full control effect.

SMILES | IMPase inh | Luc counter | PNC assembly inh | HPGD block | ALDH1A1 block | Lamin A splicing
O=C(Oc1coc(CSc2ncccn2)cc1=O)c1ccc(Br)o1 | -6.7 | -0.7% | -9.7 | -13.3% | -4.7% | -8.8%
CCOc1ccc(NC(=O)CSC(N)=O)cc1 | -11.8 | -1.0% | 24.2 | -16.4% | 2µM* | 6.7%
COC(=O)c1ccc(NC(=O)C2CCCN2S(=O)(=O)c2ccc(OC)cc2)cc1 (centres undefined) | 12.7 | -3.1% | ? | -3.9% | ? | 2.9%
O=C(c1ccccc1)c1ccccc1 | · | 3.5%[39.9 µM] | · | -5.3% | 25.1µM*! | ·
O=C(COC(=O)c1cccs1)NCc1ccc2c(c1)OCO2 | 0.5 | -7.1% | ? | -22.7% | ? | 6.1%
CC(=O)NC[C@@H]1CN(c2ccc(N3CCOCC3)c(F)c2)C(=O)O1 | · | · | · | · | · | 0.4%
COc1cc(/C=N/NC(=O)c2ccc(F)cc2)ccc1OC(=O)c1ccco1 | · | -3.1% | ? | -13.6% | 4.0% | 4.6%
CN(C)C(=O)n1nnnc1Cc1ccc(-c2ccccc2)cc1 | · | 3.5%[39.9 µM] | · | -10.9% | 1µM* | ·
O=c1/c(=C/c2ccco2)sc2n1CN(c1cccc(Br)c1)CN=2 | 8.3 | -0.4% | ? | 25.1µM* | ? | 2.8%
COc1ccc(/C=C/C(O)=C(\C#N)c2nnc(N3CCOCC3)n2-c2ccccc2)cc1OC | · | 3.2% | · | · | 12.6µM* | ·
Cc1sc(C2C(C#N)=C(N)N(c3ccc(Cl)cc3)C3=C2C(=O)CCC3)cc1CN1CCOCC1 (centres undefined) | · | · | · | · | · | -16.9%[46 µM]
Cc1ccc(CCNC(=O)CNC(=S)N(Cc2ccccc2)Cc2cccnc2)cc1 | · | 0.2% | · | · | -13.9% | ·
CC1CCN(C(=O)CSc2nnc(-c3ccc(S(=O)(=O)N4CCOCC4)cc3)n2C)CC1 | 2.0 | -0.8% | -100.0* | ? | ? | -9.0%
Cc1nn(CCC(N)=S)c2nc(-c3cccs3)cc(C(F)(F)F)c12 | -8.6 | 1.5% | ? | 28.2µM* | 12.6µM* | -7.2%
COc1ccc(/C=N/c2oc(C)c(C)c2C#N)c(OC)c1 | · | 0.6% | · | · | 12.6µM* | 6.7%[46 µM]
CCc1ccc(OCC(=O)N(Cc2ccc(C(C)C)cc2)C2CCS(=O)(=O)C2)cc1 (centres undefined) | 2.2 | · | · | · | · | ·
Cc1ccc(NC(=O)CC(C)S(=O)(=O)c2ccc3c(c2)NC(=O)CO3)c(C)c1 (centres undefined) | · | · | · | · | · | 7.4%[46 µM]
CSc1nnnn1-c1ccc(Cl)cc1 | · | 1.4% | · | · | 3.8% | ·
CCOc1ccccc1C(=O)Nc1nncs1 | -2.5 | -3.8% | -20.2 | -21.2% | -5.3% | -9.3%
C#CCCCCCCCCCCCC(=O)CC(O)COC(C)=O (centres undefined) | · | 1.1% | · | -8.9% | 8.9% | 5.2%
O=c1cc(-c2ccccc2)[nH]c2nc3ccccc3n12 | -10.7 | 12.6µM* | ? | ? | ? | ?
O=C(/C=C/c1ccc(OC(F)F)cc1)OCC(=O)N1CCN(C(=O)c2ccco2)CC1 | · | 2.1% | 13.4 | -6.5% | 17.8µM* | -7.7%
Cc1cccc(OCC(=O)Nc2cccc3cccnc23)c1C | 2.8 | · | · | · | · | ·
CN(C)c1ccc(/C=C/C(=O)c2ccccc2)cc1[N+](=O)[O-] | · | -14.8% | -28.0 | 14.1µM* | ? | ?
CCCNC(=O)OC[C@@H]1O[C@H](CCO/N=C\C[C@H]2C=C[C@H](OC(C)=O)[C@@H](COC(C)=O)O2)C=C[C@@H]1Oc1ccc(OC)cc1 | · | · | · | · | -3.5%[13.5 µM] | ·
SMILES | IMPase inh | Luc counter | PNC assembly inh | HPGD block | ALDH1A1 block | Lamin A splicing
COc1ccccc1/C=C/C=N/n1c(-c2ccncc2)n[nH]c1=S | · | 0.5% | ? | 14.1µM* | 4.1% | ?
Cc1cc(C)cc(C(=O)n2nc(C)c(S(=O)(=O)N3CCCCCC3)c2C)c1 | · | · | · | · | · | 1.9%[46 µM]
COc1ccc(NC(=O)c2oc3ccc(S(=O)(=O)N4CCC5(CC4)OCCO5)cc3c2C)cc1Cl | · | · | · | · | · | -13.4%[46 µM]
O=C(Nc1nc2ccc(S(=O)(=O)N3CCCC3)cc2s1)C1CCCCC1 | 4.9 | -4.8% | -107.6* | 20µM* | 8.91µM* | ?
CCOc1ccc(CNC(=O)CN2C(=O)CSc3c2c(C)nn3-c2ccccc2)cc1 | · | · | · | · | · | -4.0%[46 µM]
CCOc1ccc(C2CC(=O)NC(NC(=O)c3cccc(Cl)c3)=N2)cc1 (centres undefined) | · | · | · | · | · | 9.5%[46 µM]
CCn1c(/C=C2/C(=O)N(C)c3ccccc32)nc2ccccc2c1=O | 7.6 | -7.3% | 26.1 | -38.7% | 9.46µM* | -6.8%
CNC(=S)N1CCN(c2ccc([N+](=O)[O-])cc2)CC1 | -8.9 | -2.2% | -7.9 | -11.9% | ? | -2.5%
CN1CCN(c2ccc(S(=O)(=O)N3CCCCC3)cc2[N+](=O)[O-])CC1 | · | -2.0% | · | · | -1.8% | 11.1%[9.22 µM]
COc1cc(O)c(NC(C)=O)c2nonc12 | 19.2 | 15.6% | -87.8* | -4.1% | -4.3% | -3.0%
CCN(CC)S(=O)(=O)c1cc(NS(=O)(=O)c2cc(Cl)ccc2Cl)ccc1C | · | 1.8% | -6.0 | -6.3% | 15.8µM* | ?
Cc1ccc(NC(=S)N/N=C2\CCCCC2C)cc1 (centres undefined) | · | 0.9% | · | · | ? | -1.9%[46 µM]
CCc1cc(=O)oc2cc(C)cc(OC(=O)c3ccco3)c12 | ? | 3.9% | -7.9 | 0.4% | 10µM* | -16.0%
Cc1oncc1C(=O)Nc1ccc(C(F)(F)F)cc1 | -0.9 | -3.6% | ? | -2.0% | -1.5% | ?
OC(COCc1cccs1)CN1CCN(c2ccccc2Cl)CC1 (centres undefined) | 4.9 | 2.4% | -14.8 | -1.5% | 14.4% | -10.8%
Cc1cccc(OCC(=O)NN2C(=O)C3C4C=CC(O4)C3C2=O)c1 (centres undefined) | · | -3.7% | · | · | 3.16µM* | -11.8%[9.22 µM]
O=C(/C=C/c1ccccn1)c1cc(Br)ccc1O | · | · | · | · | 22.4µM* | ·
